# In the supplement of paper PMC3334620:
# Whole data set: some 33,000 sequences, median “E-score (-0.5 to 0.5)” near -0.036, cut for the highest 2% near 0.37. What follows is part of a selection rich in the highest values, with near analogues and random picks from the rest.
# Target: T1, Yer064c (UniProt P40041)
# T1 sequence: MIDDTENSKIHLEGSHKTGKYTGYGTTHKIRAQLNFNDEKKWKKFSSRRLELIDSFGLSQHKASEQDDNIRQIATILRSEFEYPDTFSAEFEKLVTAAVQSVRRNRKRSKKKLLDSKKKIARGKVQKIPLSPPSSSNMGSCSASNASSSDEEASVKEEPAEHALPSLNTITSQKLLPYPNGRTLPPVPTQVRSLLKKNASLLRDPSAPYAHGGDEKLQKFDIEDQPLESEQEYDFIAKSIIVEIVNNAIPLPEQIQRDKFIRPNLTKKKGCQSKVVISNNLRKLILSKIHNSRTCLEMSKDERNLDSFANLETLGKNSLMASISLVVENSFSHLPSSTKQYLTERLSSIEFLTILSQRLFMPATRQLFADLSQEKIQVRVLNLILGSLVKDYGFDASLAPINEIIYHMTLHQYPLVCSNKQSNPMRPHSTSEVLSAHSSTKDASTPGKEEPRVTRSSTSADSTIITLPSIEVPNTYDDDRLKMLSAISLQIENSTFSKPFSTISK
# Experiment: PBM E-score (8-mer binding enrichment) (E-score (-0.5 to 0.5)); higher = stronger / more preferred TF binding
# Details: protein concentration: 200 nM; construct: GST-full length
# Method: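 Universal 'all 10-mer' protein binding microarrays (Agilent AMADID 015681) probed with GST-tagged S. cerevisiae TFs (full-length or DBD) made by in vitro transcription/translation (PURExpress), about 100-200 nM. Bound TF was detected with fluorescent anti-GST. Each ungapped 8-mer (which stands for itself and its reverse complement) is scored by the PBM enrichment score (E-score), a modified Wilcoxon-Mann-Whitney statistic from -0.5 to +0.5, computed with the Universal PBM Analysis Suite. Scale: above 0.35 generally sequence-specific binding.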
row,Sequence,PBM E-score
1,ACAGGGAG,-0.0887
2,CAGACTGA,0.134
3,AAGAATCA,0.392
4,ATGAGTAC,0.415
5,AGTCGTGA,0.375
6,AGACTCAA,0.444
7,ACGCATAC,-0.135
8,GTAATCAC,0.413
9,GTATCATA,0.0771
10,GGAATCAA,0.257
11,AATGAATG,-0.0293
12,GAGACAGC,0.136
13,AAGATGCC,-0.214
14,ATAGTCCC,0.148
15,ACATACAC,0.0835
16,CGTGACTA,0.486
17,AGACGACG,-0.265
18,ATTAATCA,0.441
19,CTCTAGGA,0.0144
20,CTGACGGA,-0.0463
21,CCGGTGTA,-0.162
22,AAAGAGCA,-0.0916
23,ACTCAGAT,0.339
24,CATCTACG,0.104
25,CAGTCAAC,0.36
26,CGTCGCTA,-0.0862

row,Sequence,PBM E-score
1,CAGTCATC,0.467
2,AACGGGAT,-0.185
3,ACTTAACG,0.0504
4,TCTCACCA,-0.117
5,GGTAATTA,0.0662
6,ATGGTTAA,0.391
7,CCAACACC,-0.158
8,AGTCGCAG,0.367
9,CGGTACAG,-0.12
10,CTTTAGTA,0.14
11,CCCATTAA,-0.0295
12,GACTAATC,0.439
13,TATAGTCA,0.467
14,AGGGGGAT,-0.373
15,ATCCTCGC,-0.043
16,AAAGACTC,0.409
17,GGTCATTA,-0.0121
18,AATCATGT,0.453
19,ACTCGTAT,0.107
20,TCAAAGCA,0.0603
21,ATTAGTAC,0.205
22,ACTGACCA,-0.0902
23,GCCTGCGA,-0.22
24,AACTGGTA,-0.259
25,ACATGAAT,0.175
26,ACAATCAA,0.202

row,Sequence,PBM E-score
1,TGGTAGAA,-0.0551
2,ACGACTTC,0.324
3,CGAGGGAA,-0.0997
4,AATCCAGC,-0.149
5,CGCAGTCA,0.422
6,ACCCTCAC,-0.132
7,GACGACTA,0.415
8,AACAACAT,-0.0999
9,CGTGACGA,0.0595
10,AATCGACT,0.258
11,CTAATTAG,0.175
12,CACATGTC,0.0407
13,GACTCTGA,0.392
14,AGCGAATA,0.0298
15,ACGGATGG,0.0552
16,AAATAGTG,0.062
17,AAGGAAGG,-0.0955
18,ACAGACTC,0.269
19,AATTGTCA,0.0267
20,ACGTGACA,-0.138
21,AGATTCGC,-0.0217
22,ATTAGTCG,0.41
23,AACCGCAG,-0.0549
24,CGGTGGGC,-0.341
25,CCTCATAG,-0.00122
26,AACTCTCC,-0.159

row,Sequence,PBM E-score
1,ATGTCTCC,0.216
2,TGTCTTAA,-0.0134
3,GTTTATTA,0.148
4,ATTCGCGA,0.122
5,TGAATCAA,0.419
6,ATGATTGG,0.286
7,TATAATAA,0.115
8,AAACACAC,0.0803
9,AAGAGAGG,-0.104
10,CTTAGTTC,0.0883
11,GAGGACCA,-0.0209
12,AAAGACTG,0.157
13,GGTCACTA,-0.234
14,CATAGTAA,0.212
15,CATAATCA,0.413
16,AGTCGTAC,0.399
17,GTCACAAC,0.213
18,GAGTTCGA,0.185
19,TCAATCAA,0.281
20,GGGACTAC,0.228
21,CTAAACTA,0.0923
22,CAGTCGCC,0.254
23,GACCGGTC,-0.369
24,TATTCAGA,0.0473
25,AGACGACT,0.397
26,ACTCATGA,0.402

row,Sequence,PBM E-score
1,AAGGACGA,-0.0247
2,CAGTCACA,0.42
3,CCCCTGAC,0.173
4,AGTCAGAT,0.427
5,CGTCAACG,0.0184
6,ATTCGTCG,0.0523
7,GGCAGTAA,0.0188
8,AACAGTCG,0.209
9,ATTACTAG,0.0126
10,CGCGAGTA,0.0526
11,ACATTCTA,0.0824
12,AGGGATAA,0.093
13,CGCAGTCC,0.134
14,AGGACTAA,0.405
15,GAACTGAC,-0.0132
16,CGAAGTCG,0.286
17,CCGGCTGA,0.165
18,GTTGGCAA,-0.14
19,GGGTCGAA,0.0364
20,ATGAATCC,0.253
21,CCATAGTC,0.396
22,CGTCAGCC,-0.135
23,GGCACTTA,-0.212
24,TCTAGTAA,-0.0245
25,CACGAGTC,0.39
26,AAACTGAG,0.144

row,Sequence,PBM E-score
1,AATCAGGT,0.378
2,TAGGCGAA,-0.0147
3,AGTCATCG,0.492
4,ACGAGTAG,0.039
5,CGTTAGTA,0.0645
6,ACGAATCA,0.404
7,ACGAATCT,0.123
8,AGATGACA,0.116
9,ATAGGTCC,-0.0251
10,TATAGTAA,0.0693
11,GTTGACGA,0.126
12,AGGATTAA,0.253
13,GAGCACTC,-0.182
14,GGTCAGGA,-0.138
15,CCTGCCAG,-0.212
16,AATAATCA,0.382
17,AGGCGACC,-0.191
18,GAGTCTTA,0.453
19,ACATTCAT,0.0768
20,AGCATTAA,0.0916
21,ACGTCTAA,0.0568
22,AAATCACA,0.219
23,CACTCGAC,-0.0515
24,ACTGTTGC,-0.0887
25,AACTAATC,0.15
26,ACCATGAT,0.217

row,Sequence,PBM E-score
1,CATGAATC,0.423
2,GACTCAAC,0.472
3,CCAACAAA,-0.069
4,CGGGCTCC,-0.307
5,GACTATAC,0.413
6,CTGGGGAC,-0.0825
7,CGGAATTA,-0.0336
8,AGCAGTCG,0.065
9,CGTGCGTC,-0.13
10,GGTGATTA,0.447
11,ACCCATCT,0.182
12,CACTAAGA,0.119
13,AGGTCATG,0.17
14,AGTATGGC,0.0363
15,CACTACCC,0.00286
16,CGGGACCA,-0.208
17,AGAGACAA,-0.175
18,GACGAAGC,-0.0864
19,CATTCATA,0.195
20,CTCGGAAC,-0.012
21,CGGAGTCA,0.477
